# Tau fluor cs: counter-screen for tau fibril formation inhibitors. tau K18 P301L Alexa594 fluorescence, heparin fibrillization. Potency, µM (titrated, usually from 57.7 µM), without a hit: top-dose activity change, negative = decrease. 280,000 tested, 0.93% active. AID 1463; also: potency is read from the fitted curve at half-maximal effect; nearly all actives have a fitted effect of over 55% in size
#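 Human K18 P301L tau (15 uM unlabeled plus 0.24 uM Alexa 594-labeled, final) in 100 mM sodium acetate pH 7 was mixed with compound and 20 uM heparin and incubated 6 hr at 37 C.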
# Tau fibril ThT: inhibitors of human tau fibril formation, thioflavin T binding. recombinant tau K18 P301L (four-repeat tau fragment), heparin-induced fibrillization, ThT fluorescence. Potency, µM (doses to about 57.4 µM), inactives show top-dose activity, negative = inhibition, hits mostly inhibitors. 270,000 tested, 2.1% active. AID 1460; also: potency is read from the fitted curve at half-maximal effect; nearly all actives have a fitted effect of over 55% in size
# Target sequence (P10636 561-689 P618L limits assumed): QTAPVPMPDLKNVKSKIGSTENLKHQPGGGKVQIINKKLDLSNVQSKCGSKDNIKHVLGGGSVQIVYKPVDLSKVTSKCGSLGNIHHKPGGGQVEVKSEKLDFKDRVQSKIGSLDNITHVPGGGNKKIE
#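 Aggregation was driven by heparin (20 uM final) acting on recombinant tau […] bearing P301L in 100 mM sodium acetate pH 7; fibrils were detected with Thioflavin T.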
# PNC assembly inh: blocks assembly of the perinucleolar compartment | AID 2417 | activity change (PNC), negative = inhibition, % at 10 µM | PC3M PTB-GFP, PNC prevalence imaging, 16 h; active compounds read low | 140,000 tested, 3.1% active;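 active = readout at or below -70, meaning at least 70% loss of cells showing the perinucleolar compartment, a nuclear body marking cancer cells; inconclusive = readout between -30 and a set limit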;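 also: plate controls were DMSO wells for no effect and camptothecin positive control wells for full effect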
#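 PC3M cells stably expressing PTB-GFP, 750–1000 cells/well, treated 16 h at 37 °C with compound (23 nl of library stock), in duplicate. After paraformaldehyde fixation and Hoechst stain, imaged at 20x; PNC prevalence scored by image analysis.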
# Tau fibril FP: blocks human tau fibril formation measured by polarization; K18 P301L tau heparin fibrillization, Alexa594 FP, 6 h; AID 1468; 280,000 tested, 0.39% active; Potency, µM (doses to about 57.7 µM), inactives show at the highest dose activity, negative = inhibition, actives largely listed as inhibitors; also: potency is read from the fitted curve at half-maximal effect; nearly all actives have a fitted effect of over 55% in size
#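 FP of Alexa 594-tau after heparin (20 uM) induction. Substrate: human K18 P301L, 15 uM unlabeled, 0.24 uM labeled. Buffer 100 mM sodium acetate pH 7. 6 hr, 37 C.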
# KDM4E inh: JMJD2E (human) inhibition | Potency, µM (series often up to 57.1 µM), for inactives: at the top dose activity change, negative = inhibition, hits mostly inhibitors | JMJD2E catalytic domain, FDH-coupled NADH fluorescence (FDH is formaldehyde dehydrogenase) | AID 2147 | 230,000 tested, 1.6% active; active = well fitted inhibition curve with a large enough effect, not every such curve was filed as active; inconclusive = small, poorly fitted or top-dose-only effect, or another doubt; inactive = no such curve, though single readings can be large or run the other way;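 also: potency is read from the fitted curve at half-maximal effect; 0% = wells with enzyme and -100% = buffer wells without enzyme; nearly all actives have a fitted effect of over 50% in size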
# NPSR antag: blocks cAMP signaling of the human neuropeptide S receptor | AID 1461 | CHO-NPSR cells, cAMP TR-FRET, antagonist mode | 220,000 tested, 1% active | Q6W5P4 | Potency, µM (highest dose often 38.3 µM), inactives show at the highest dose activity change, negative = inhibition, hits mostly inhibitors; also: potency is read from the fitted curve at half-maximal effect; nearly all actives have a fitted effect of over 50% in size
# Target sequence (Q6W5P4 whole entry, looked up): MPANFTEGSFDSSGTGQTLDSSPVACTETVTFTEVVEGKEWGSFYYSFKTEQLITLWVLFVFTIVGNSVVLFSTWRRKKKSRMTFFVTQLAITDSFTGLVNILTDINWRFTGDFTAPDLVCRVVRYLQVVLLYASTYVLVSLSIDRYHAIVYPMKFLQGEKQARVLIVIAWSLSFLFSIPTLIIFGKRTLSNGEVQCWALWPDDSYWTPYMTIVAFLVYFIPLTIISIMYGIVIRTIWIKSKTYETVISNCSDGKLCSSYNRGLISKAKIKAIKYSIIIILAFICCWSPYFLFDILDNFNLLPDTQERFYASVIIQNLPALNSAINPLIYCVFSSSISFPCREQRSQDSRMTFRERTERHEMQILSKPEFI
# Numbers without * were called inactive; ? = inconclusive; . = not tested or not shown; [ ] = remark or other dose. Shown are actives, neighbours in structure and some others; about 5.1% of the full set was active somewhere. Unless noted, calls follow the shape of the dose curve; as a rule, active = well fitted curve in the direction sought with a large enough effect; inconclusive = small, poorly fitted or top-dose-only effect, or another doubt; inactive = no such curve, though single readings can be large; an effect the other way counts as inactive or inconclusive. Unless noted, % is scaled to controls: 0 for no effect and ±100 for the full control effect.
SMILES,Tau fluor cs,Tau fibril ThT,PNC assembly inh,Tau fibril FP,KDM4E inh,NPSR antag
O=C(NNC(=O)c1ccccc1Br)c1ccc(Cl)cc1,2%,-3%,97,-2%,-7%,1%[46.1 µM]
CCOc1ccc(/C=C2/SC(=O)NC2=S)cc1,?,3.2µM*,-21,-4%,-5%,-49%
COc1cc(NS(=O)(=O)c2cccc3nsnc23)cc(OC)c1,-18%,-16%,-82*,3%,-26%,-8%[46.1 µM]
CCOC(=O)c1c(C)[nH]c(C)c1S(=O)(=O)N(C)CC(=O)N1CCN(c2cccc(C)c2C)CC1,-18%,-10%,.,3%,.,.
COc1ccc(/C=C(\C#N)C(=O)NC2CCS(=O)(=O)C2)cc1OC (centres undefined),-5%,-1%,-119*,3%,-21%,0%
COc1ccc(CCNC(=O)C(=O)NCC(c2ccc3c(c2)OCO3)N2CCOCC2)cc1OC (centres undefined),-12%,-9%,.,6%,.,.
CCOc1ccc(NC2=C(OC)C(=O)c3ccccc3C2=O)cc1,?,10µM*,9,?,14µM*,-30%
Nc1ccc(OC(=O)Nc2ccc(O)cc2)cc1,?,.,.,?,18µM*,11%
CC1(C)N=C(SCc2ccc(Cl)cc2)c2ccccc2N1,10µM*[quencher],?,.,-11%,.,.
COc1cccc(-n2c(N)c(-c3nc4ccccc4[nH]3)sc2=S)c1,16µM*[quencher],7.9µM*,.,13%,-2%,-30%
CC12CN(S(=O)(=O)c3ccccc3)CC(C)(CN(S(=O)(=O)c3ccccc3)C1)C2,6%,-6%,-113*,5%,-2%,-22%[46.1 µM]
CCC(C)(C(=O)NC1CCCC1)N(C(=O)c1ccccn1)c1ccc(C)cc1 (centres undefined),-3%,-6%,?,?,?,-10%[46.1 µM]
CCc1ccc(NC(=O)C(C)n2nnc3sc(-c4ccccc4)cc3c2=O)cc1 (centres undefined),-17%,28µM*,.,?,.,.
Cc1ccc(CNC(=O)C(C)n2c(=O)cc(C(F)(F)F)c3c(C)nn(C)c32)cc1 (centres undefined),-5%,-1%,.,2%,.,.
CCc1ccccc1NC(=O)Cn1c(=O)n(-c2ccc(C)cc2)c(=O)c2cc(OC)c(OC)cc21,-8%,1%,.,-14%,.,.
CCc1cccc(NC(=O)Cn2ncn3c(cc4ccccc43)c2=O)c1,-19%,6%,3,-4%,?,7%[46.1 µM]
Clc1cccc(N2CCN(c3ncnc4c3nc3n4CCCCC3)CC2)c1,-20%,?,.,9%,.,.
COC(=O)c1c(-c2cccs2)csc1NC(=O)c1ccc(OC)c(OC)c1,-20%,?,.,?,.,.
Cn1ccnc1SCC(=O)NC12CC3CC(CC(C3)C1)C2,-3%,-2%,-127*,3%,-4%,-14%[46.1 µM]
Nc1ccc2nc(-c3ccc(N)c(Cl)c3)[nH]c2c1,?,?,?,?,?,-14%[46.1 µM]
O=C1c2[nH]nc(-c3ccccc3O)c2C(c2ccc(Cl)cc2)N1Cc1ccco1 (centres undefined),?,-9%,.,?,.,.
O=[N+]([O-])c1ccc2c(c1N1CCCCC1)=NC1(CCCCC1)[N+]=2[O-],?,13µM*,.,?,-20%,?
COc1cc(N=Nc2cccc(S(N)(=O)=O)c2)c2ccccc2c1N,10µM*[quencher],1.6µM*,.,?,?,-4%
CCCCOc1ccc(C2C3CN(C(=O)OCC)CC=C3C(C#N)=C(N)C2(C#N)C#N)cc1OC (centres undefined),-16%,?,-19,?,?,-17%[46.1 µM]
Cc1c(NC(=O)Nc2ccc(Cl)c(Cl)c2)sc2nc3n(c(=O)c12)CCC(C)CC3 (centres undefined),?,-1%,.,?,.,.
CC/C(=N\NC(=O)C(N)=O)c1ccccc1O,-3%,?,2,4%,8.9µM*,-1%
COc1cc(/C=N/n2c(=S)[nH]nc(C)c2=O)cc([N+](=O)[O-])c1O,-11%,-5%,.,-2%,-5%,-22%
